{
  "source": "PubChem BioAssay (NCI)",
  "note": "About 79,000 compounds went through this panel and 15% of them were active in at least one assay; those are over-represented in the sample as a whole. Values without a mark were called inactive. The source made the active and inactive calls. Rule as the data show it: active = growth inhibition above about 70%; inactive = the rest.",
  "data": [
    {"test": "NCI Yeast Anticancer Drug Screen. Data for the rad50 strain (AID 155);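 also: 0% = growth of vehicle-only cultures of the same strain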", "conditions": "S. cerevisiae rad50 strain growth inhibition; at 50.0 µM; stronger effect = higher value", "method_in_brief": "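DNA repair mutant yeast, compound exposure, growth read-out; inhibition is taken relative to vehicle.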", "values": [
      {"smiles": "[Au].[NH-]CC[NH-].[NH-]CC[NH-]", "growth inhibition": "9.45%"},
      {"smiles": "C1C[OH+]CC[OH+]CC[OH+]CC[OH+]CC[OH+]1.[Cl-].[V]", "growth inhibition": "-13.2%"},
      {"smiles": "Clc1ccc(N=P(c2ccccc2)(c2ccccc2)c2ccccc2)cc1.[Cl][Cd][Cl]", "growth inhibition": "95% (active)"},
      {"smiles": "C=CCOCC1CO1", "note": "(stereo not drawn)", "growth inhibition": "9.1%"},
      {"smiles": "CC1CN1P(=O)(N1CCc2ccccc21)N1CC1C", "note": "(stereo not drawn)", "growth inhibition": "-21.8%"},
      {"smiles": "CCCCCCCCCCCCCCCCS(=O)(=O)c1ccc(S(=O)(=O)F)cc1NC(=O)C(F)(F)F", "growth inhibition": "-22.4%"},
      {"smiles": "CC(=O)c1ccc(Br)cc1", "growth inhibition": "2%"},
      {"smiles": "COc1cccc(N2CCNCC2)c1", "growth inhibition": "-5.2%"},
      {"smiles": "CCC(N)CBr", "note": "(stereo not drawn)", "growth inhibition": "-9.65%"},
      {"smiles": "CN(C)C1C(=O)C(C(=O)NP(=O)(NCCCO)N(CCCl)CCCl)=C(O)C2(O)C(=O)C3=C(O)c4c(O)cccc4C(C)(O)C3CC12", "note": "(stereo not drawn)", "growth inhibition": "27.6%"},
      {"smiles": "Cc1ccc(C[N+](C)(C)C)cc1", "growth inhibition": "10.6%"},
      {"smiles": "NC1=NC(N)=N1", "growth inhibition": "1.95%"},
      {"smiles": "N=c1nc(N)n2c(N)nc(=N)n12", "growth inhibition": "19.9%"},
      {"smiles": "O=[N+]([O-])c1cc(Br)c(O)c(Br)c1", "growth inhibition": "12.2%"},
      {"smiles": "O=C1CCC(=O)N1c1ccc([As](=O)(O)O)cc1", "growth inhibition": "-2.55%"},
      {"smiles": "O=[N+]([O-])c1ccc(-n2nc3ccc4c(no[n+]4[O-])c3n2)cc1", "growth inhibition": "-21.6%"},
      {"smiles": "CN1CCN[C@@H]2CCCC[C@@H]21", "growth inhibition": "11.2%"},
      {"smiles": "N#CCC(=O)[O][Sn]([c]1ccccc1)([c]1ccccc1)[c]1ccccc1", "growth inhibition": "98% (active)"},
      {"smiles": "CCN(CC)/C(=C\\Cl)Nc1ccccn1", "growth inhibition": "-0.9%"},
      {"smiles": "CCCCCCCC(=O)[O-].N.N.N.N.N.[Co+3].[O-][Cl+3]([O-])([O-])[O-]", "growth inhibition": "-16.1%"},
      {"smiles": "CCOP(=O)(CCP(=O)(OCC)OCC)OCC.C[CH2][Sn]([Cl])([Cl])[CH2]C", "growth inhibition": "42.9%"},
      {"smiles": "CC(=O)C1=C(O)C2C3c4c[nH]c5cccc(c45)CC3C(C)(C)N2C1=O", "note": "(stereo not drawn)", "growth inhibition": "22.6%"},
      {"smiles": "O=[N+]([O-])/C=C\\c1c[nH]c2ccc(OCc3ccccc3)cc12", "growth inhibition": "52.5%"},
      {"smiles": "Nc1cccc(SC2CC(=O)N(c3ccc(Cl)cc3C(=O)c3ccccc3)C2=O)c1", "note": "(stereo not drawn)", "growth inhibition": "16.6%"},
      {"smiles": "CC(=O)Nc1cccc([As+](C)(C)C)c1", "growth inhibition": "14.3%"},
      {"smiles": "CN(C)C(=O)N(CCCl)N=O", "growth inhibition": "5.1%"},
      {"smiles": "CC(C)OP(=O)(NC(=S)c1ccccc1)OC(C)C", "growth inhibition": "19.1%"},
      {"smiles": "CC(/C=C/C1OC(=O)C=CC1C)=C\\C(C)C/C=C/C(C)=C/C(CO)C(=O)C(C)C(O)C(C)C/C(C)=C/C(=O)O", "note": "(stereo not drawn)", "growth inhibition": "73.1% (active)"},
      {"smiles": "C=C1OC(OC)CC(N=[N+]=[N-])C1O", "note": "(stereo not drawn)", "growth inhibition": "-14.1%"},
      {"smiles": "Cc1ccc(Oc2ccc3c(c2)CN(C)CC3)cc1", "growth inhibition": "93.8% (active)"},
      {"smiles": "CCCC[S][Sn-]([CH2]CCC)([CH2]CCC)[CH2]CCC", "growth inhibition": "98.7% (active)"},
      {"smiles": "CC(Cl)CN(CC(C)Cl)C(=O)Oc1ccc(CC(N)C(=O)O)cc1", "note": "(stereo not drawn)", "growth inhibition": "31.1%"},
      {"smiles": "COC(=O)C1C(O)CC2CCC1[N+]2(C)C", "note": "(stereo not drawn)", "growth inhibition": "3.3%"},
      {"smiles": "CN(C)CCN1C(=O)CN=C(c2ccccc2Cl)c2cc(Cl)ccc21", "growth inhibition": "15.8%"},
      {"smiles": "O=N[O-].O=N[O-].[Co].[NH-]CC[N-]CCO.[NH-]CC[N-]CCO", "growth inhibition": "37.6%"},
      {"smiles": "NC(=O)c1cc([N+](=O)[O-])cc([N+](=O)[O-])c1N(CCCl)CCCl", "growth inhibition": "-3%"},
      {"smiles": "CC(C)C1NC(C(C)C)N2C(C(C)C)N12", "note": "(stereo not drawn)", "growth inhibition": "-0.05%"},
      {"smiles": "Cc1cc(C)c(C(=O)O)c(C)c1.[Hg]", "growth inhibition": "99.6% (active)"},
      {"smiles": "CCCCC1(CCC)C(=O)NC(=O)NC1=O", "growth inhibition": "9.8%"}
    ]},
    {"test": "NCI Yeast Anticancer Drug Screen. Data for the mec2-1 strain (AID 157)", "conditions": "S. cerevisiae mec2-1 strain, at 50.0 µM, stronger effect = higher value", "method_in_brief": "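Compounds were applied to mec2-1 yeast cells. Their growth was then compared with that of vehicle-treated cultures to give growth inhibition.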", "values": [
      {"smiles": "[Au].[NH-]CC[NH-].[NH-]CC[NH-]", "growth inhibition": "-5.5%"},
      {"smiles": "C1C[OH+]CC[OH+]CC[OH+]CC[OH+]CC[OH+]1.[Cl-].[V]", "growth inhibition": "-6.25%"},
      {"smiles": "Clc1ccc(N=P(c2ccccc2)(c2ccccc2)c2ccccc2)cc1.[Cl][Cd][Cl]", "growth inhibition": "71% (active)"},
      {"smiles": "C=CCOCC1CO1", "note": "(stereo not drawn)", "growth inhibition": "-5.1%"},
      {"smiles": "CC1CN1P(=O)(N1CCc2ccccc21)N1CC1C", "note": "(stereo not drawn)", "growth inhibition": "-7.9%"},
      {"smiles": "CCCCCCCCCCCCCCCCS(=O)(=O)c1ccc(S(=O)(=O)F)cc1NC(=O)C(F)(F)F", "growth inhibition": "-9.9%"},
      {"smiles": "CC(=O)c1ccc(Br)cc1", "growth inhibition": "-5.5%"},
      {"smiles": "COc1cccc(N2CCNCC2)c1", "growth inhibition": "-12.6%"},
      {"smiles": "CCC(N)CBr", "note": "(stereo not drawn)", "growth inhibition": "1.7%"},
      {"smiles": "CN(C)C1C(=O)C(C(=O)NP(=O)(NCCCO)N(CCCl)CCCl)=C(O)C2(O)C(=O)C3=C(O)c4c(O)cccc4C(C)(O)C3CC12", "note": "(stereo not drawn)", "growth inhibition": "20.1%"},
      {"smiles": "Cc1ccc(C[N+](C)(C)C)cc1", "growth inhibition": "-17.6%"},
      {"smiles": "NC1=NC(N)=N1", "growth inhibition": "16.6%"},
      {"smiles": "N=c1nc(N)n2c(N)nc(=N)n12", "growth inhibition": "12.7%"},
      {"smiles": "O=[N+]([O-])c1cc(Br)c(O)c(Br)c1", "growth inhibition": "18.8%"},
      {"smiles": "O=C1CCC(=O)N1c1ccc([As](=O)(O)O)cc1", "growth inhibition": "-9.15%"},
      {"smiles": "O=[N+]([O-])c1ccc(-n2nc3ccc4c(no[n+]4[O-])c3n2)cc1", "growth inhibition": "23.5%"},
      {"smiles": "CN1CCN[C@@H]2CCCC[C@@H]21", "growth inhibition": "-5%"},
      {"smiles": "N#CCC(=O)[O][Sn]([c]1ccccc1)([c]1ccccc1)[c]1ccccc1", "growth inhibition": "98.3% (active)"},
      {"smiles": "CCN(CC)/C(=C\\Cl)Nc1ccccn1", "growth inhibition": "-4%"},
      {"smiles": "CCCCCCCC(=O)[O-].N.N.N.N.N.[Co+3].[O-][Cl+3]([O-])([O-])[O-]", "growth inhibition": "20.2%"},
      {"smiles": "CCOP(=O)(CCP(=O)(OCC)OCC)OCC.C[CH2][Sn]([Cl])([Cl])[CH2]C", "growth inhibition": "52.1%"},
      {"smiles": "CC(=O)C1=C(O)C2C3c4c[nH]c5cccc(c45)CC3C(C)(C)N2C1=O", "note": "(stereo not drawn)", "growth inhibition": "-11%"},
      {"smiles": "O=[N+]([O-])/C=C\\c1c[nH]c2ccc(OCc3ccccc3)cc12", "growth inhibition": "30.8%"},
      {"smiles": "Nc1cccc(SC2CC(=O)N(c3ccc(Cl)cc3C(=O)c3ccccc3)C2=O)c1", "note": "(stereo not drawn)", "growth inhibition": "-4.6%"},
      {"smiles": "CC(=O)Nc1cccc([As+](C)(C)C)c1", "growth inhibition": "9.75%"},
      {"smiles": "CN(C)C(=O)N(CCCl)N=O", "growth inhibition": "-4.2%"},
      {"smiles": "CC(C)OP(=O)(NC(=S)c1ccccc1)OC(C)C", "growth inhibition": "21%"},
      {"smiles": "CC(/C=C/C1OC(=O)C=CC1C)=C\\C(C)C/C=C/C(C)=C/C(CO)C(=O)C(C)C(O)C(C)C/C(C)=C/C(=O)O", "note": "(stereo not drawn)", "growth inhibition": "62.2%"},
      {"smiles": "C=C1OC(OC)CC(N=[N+]=[N-])C1O", "note": "(stereo not drawn)", "growth inhibition": "-2.9%"},
      {"smiles": "Cc1ccc(Oc2ccc3c(c2)CN(C)CC3)cc1", "growth inhibition": "90.5% (active)"},
      {"smiles": "CCCC[S][Sn-]([CH2]CCC)([CH2]CCC)[CH2]CCC", "growth inhibition": "98.7% (active)"},
      {"smiles": "CC(Cl)CN(CC(C)Cl)C(=O)Oc1ccc(CC(N)C(=O)O)cc1", "note": "(stereo not drawn)", "growth inhibition": "0.7%"},
      {"smiles": "COC(=O)C1C(O)CC2CCC1[N+]2(C)C", "note": "(stereo not drawn)", "growth inhibition": "5.8%"},
      {"smiles": "CN(C)CCN1C(=O)CN=C(c2ccccc2Cl)c2cc(Cl)ccc21", "growth inhibition": "12.2%"},
      {"smiles": "O=N[O-].O=N[O-].[Co].[NH-]CC[N-]CCO.[NH-]CC[N-]CCO", "growth inhibition": "-0.7%"},
      {"smiles": "NC(=O)c1cc([N+](=O)[O-])cc([N+](=O)[O-])c1N(CCCl)CCCl", "growth inhibition": "-10.9%"},
      {"smiles": "CC(C)C1NC(C(C)C)N2C(C(C)C)N12", "note": "(stereo not drawn)", "growth inhibition": "-17.2%"},
      {"smiles": "Cc1cc(C)c(C(=O)O)c(C)c1.[Hg]", "growth inhibition": "99.8% (active)"},
      {"smiles": "CCCCC1(CCC)C(=O)NC(=O)NC1=O", "growth inhibition": "9.5%"}
    ]}
  ]
}
